These results are taken from PubChem BioAssay AID504339 (National Center for Advancing Translational Sciences (NCATS), 2011).

Structures are written as SMILES. Screen size: about 390,000 compounds; about 17,000 (4.4%) were called active. A call without a number means that no potency is given here. Not shown: some 8% with an inconclusive outcome. Calls come from the whole dose curve; as a rule, active = well fitted inhibition curve with a large enough effect; inconclusive = small, poorly fitted or top-dose-only effect; inactive = no such curve, though single readings can be large or run the other way. For the sample, actives were picked, then their nearest neighbours and some compounds at random.
Potency is the fitted concentration of half-maximal effect.

In the experiment the target is Lysine-specific demethylase 4A (Homo sapiens) (UniProt O75164). Put plainly: qHTS Assay for Inhibitors of JMJD2A-Tudor Domain. Note: nearly all actives have a fitted effect of over 50% in size. Particulars: AlphaScreen JMJD2A-Tudor / H3K4me3 peptide binding; series mostly up to 114 µM.
Lysine-specific demethylase 4A (Homo sapiens), sequence (O75164 whole entry, looked up, the tested form may be a part): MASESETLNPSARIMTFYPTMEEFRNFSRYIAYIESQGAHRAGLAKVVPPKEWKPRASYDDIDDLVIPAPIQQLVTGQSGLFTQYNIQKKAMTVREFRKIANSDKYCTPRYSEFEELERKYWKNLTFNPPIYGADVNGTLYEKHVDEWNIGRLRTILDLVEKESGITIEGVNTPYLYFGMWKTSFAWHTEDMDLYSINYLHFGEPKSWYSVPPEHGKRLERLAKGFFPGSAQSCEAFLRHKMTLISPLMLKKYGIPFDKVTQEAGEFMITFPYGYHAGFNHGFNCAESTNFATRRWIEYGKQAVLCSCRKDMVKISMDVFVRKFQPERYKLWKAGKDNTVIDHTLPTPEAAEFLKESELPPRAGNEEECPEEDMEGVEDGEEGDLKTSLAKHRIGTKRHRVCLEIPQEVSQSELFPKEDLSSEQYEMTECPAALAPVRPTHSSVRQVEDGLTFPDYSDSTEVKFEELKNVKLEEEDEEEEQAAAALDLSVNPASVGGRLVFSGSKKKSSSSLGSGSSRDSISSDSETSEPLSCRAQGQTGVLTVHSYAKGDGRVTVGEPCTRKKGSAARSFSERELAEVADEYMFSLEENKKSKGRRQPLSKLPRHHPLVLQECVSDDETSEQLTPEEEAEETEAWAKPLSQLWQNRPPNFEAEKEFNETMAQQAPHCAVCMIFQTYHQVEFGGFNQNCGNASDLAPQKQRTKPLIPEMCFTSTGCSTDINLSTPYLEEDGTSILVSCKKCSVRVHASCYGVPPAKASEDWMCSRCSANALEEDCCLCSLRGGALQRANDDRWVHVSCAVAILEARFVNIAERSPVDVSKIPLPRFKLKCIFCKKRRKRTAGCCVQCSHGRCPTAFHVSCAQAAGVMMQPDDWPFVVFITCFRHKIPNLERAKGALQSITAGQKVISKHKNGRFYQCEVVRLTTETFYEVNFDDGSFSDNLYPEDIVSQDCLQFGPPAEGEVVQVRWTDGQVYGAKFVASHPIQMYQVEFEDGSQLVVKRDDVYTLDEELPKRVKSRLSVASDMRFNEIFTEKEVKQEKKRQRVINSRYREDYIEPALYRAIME
As for `COc1cc(C2/C(=C(\O)c3ccc4c(c3)CC(C)O4)C(=O)C(=O)N2c2nnc(C)s2)cc(OC)c1OC` (stereo not drawn), the Potency was 44.7 µM (active). As for `COc1ccc(NC(=O)CSc2nc(N)c(-c3ccccc3)c(=O)[nH]2)cc1`, the entry is “inactive”; as for `CC(Cc1cccs1)N(Cc1ccc(Cl)cc1)C(=O)c1ccncc1` (stereo not drawn), “inactive”. As for `O=C(Nc1ccc(S(=O)(=O)N2CCC(c3nc4ccccc4s3)CC2)cc1)c1ccccc1F`, the entry is “inactive”; as for `COc1ccc(CN2C(=O)C(NC(=O)c3cccc(C)c3)(C(F)(F)F)N=C2c2ccccc2)cc1` (stereo not drawn), “inactive”; as for `COc1cccc(C(=O)N(Cc2cccc(Cl)c2)Cc2ccco2)c1`, “inactive”. As for `C/C=C/c1ccc(OCC(O)CN2CCCCCCC2)c(OC)c1` (stereo not drawn), the figure is 3.16 µM (active); as for `O=S(=O)(c1ccc(Cl)cc1)c1nnn2c1nc(NC1CCCC1)c1sccc12`, “inactive”. In the case of `COc1ccc(/C=C2/C(=O)OCc3cc(OC)c(OC)cc32)c(OC)c1`, the Potency result was “inactive”. For `Cc1ccc(Cn2c(CNC(=O)Cc3cccc(C)c3)nc3cccnc32)cc1`, the Potency result is “inactive”. In the case of `CCCC(=O)C1=C(N(C)c2ccccc2)CC(C)(C)C(C(=O)OC)C1=O` (stereo not drawn) it was “inactive”; in that of `O=c1cc(CO)oc(C(Nc2cccc([N+](=O)[O-])c2)c2ccccn2)c1O` (stereo not drawn), 50.1 µM (active).

As for `Cc1cc(OCC(=O)NCC2(N(C)C)CCCCC2)cc(C)c1Cl`, the Potency result is “inactive”. On to `O=C(NCCSc1ccccc1)c1ccco1`, for which the Potency entry was “inactive”.

Take `CCOc1ccccc1NC(=O)CN1CCCN(Cc2cccc(Cl)c2)S1(=O)=O`: the Potency entry was “inactive”. As for `O=[N+]([O-])c1ccc(COc2ccccc2CN2CCOCC2)cc1`, the entry is “inactive”; as for `CCCCCC(=O)NC(=S)NNC(=O)c1ccc([N+](=O)[O-])cc1`, 28.2 µM (active). Consider `Cc1ccsc1CN(C(=O)c1oc2ccc(Br)cc2c1C)C1CCS(=O)(=O)C1` (stereo not drawn), for which the Potency entry is “inactive”. As to `COc1ccc(C(=O)c2oc3ccc(Br)cc3c2NC(C)=O)cc1`, the Potency result is “inactive”.

As to `O=C(CCC1N=C2c3ccccc3N=C(SCc3ccccc3F)N2C1=O)NCCc1ccccc1` (stereo not drawn), the Potency result was “inactive”. In the case of `CCCn1c2ccccc2c2cnn(CC(=O)N3CCCC(C(=O)OCC)C3)c(=O)c21` (stereo not drawn) it was 79.4 µM (active).

As to `COc1cccc(NC(=O)Nc2ccc3c(c2)N(C)C(=O)c2ccccc2S3)c1`, the Potency entry was “inactive”. Turning to `CCn1c2ccccc2c2nnc(SCC(=O)O)nc21`, the Potency result is “inactive”. Take `CCCCN1C(=O)/C(=C/C=C2/C=Cc3ccccc3N2CC)SC1=S`: the Potency entry is “inactive”.

As for `CC(Nc1ccc([N+](=O)[O-])cc1[N+](=O)[O-])c1ccccc1` (stereo not drawn), the Potency was 12.6 µM (active). In the case of `Cc1ccc(NC(=O)CSc2nc3c(c(=O)[nH]2)CN(Cc2ccc4c(c2)OCO4)CC3)cc1C` it was “inactive”.

Take `CCCn1c2ccccc2c2cnn(CC(=O)NCC3CCN(Cc4ccc(C)cc4)CC3)c(=O)c21`: the Potency entry was “inactive”. In the case of `CC(=O)c1ccc(NS(=O)(=O)c2ccc(-c3cc(C)no3)s2)cc1` it was “inactive”; in that of `CCCCC1(C(=O)OCC)NC(c2ccc(O)cc2)C2C(=O)N(c3ccccc3)C(=O)C21` (stereo not drawn), 28.2 µM (active). For the molecule `COc1cccc(-n2c(=S)sc3c(=O)n(-c4ccccc4OC)c(SCC4OCCO4)nc32)c1`, the Potency entry is “inactive”.

In the case of `CCC(=O)N1CCc2cc(Br)cc(S(=O)(=O)CCC(=O)N3CCN(c4ccc(F)cc4)CC3)c21`, the Potency entry was “inactive”. Regarding `N#Cc1c(C(F)(F)F)cc(-c2ccc(Cl)cc2)nc1SCC(=O)O`, the Potency result is “inactive”.

As for `Cc1nnc(SCc2cc(=O)c3cc(F)ccc3[nH]2)n1C`, the Potency result was “inactive”.

For the molecule `CCC(CC)c1nn2cc(-c3ccccc3)nc2s1`, the Potency result was “inactive”. As for `Cc1ccc(NC(=O)CNCc2ccccn2)cc1S(=O)(=O)N(C)C`, the figure is 56.2 µM (active); as for `CCc1n[nH]c(=S)n1/N=C/c1c[nH]c2ccc(Br)cc12`, “inactive”; as for `CCN(CCCNC(=O)c1c(C)oc2ncn(CC(C)C)c(=O)c12)Cc1ccccc1`, “inactive”.

As to `CCOC(=O)C1CCN(c2csc3ccc(C)cc3c2=O)CC1`, the Potency was 17.8 µM (active). As for `COc1ccc2c(c1)CCc1c(C(=O)Nc3cc(C)ccc3O)noc1-2`, the entry is “inactive”. For the molecule `O=C(NCCNc1ccccc1[N+](=O)[O-])c1ccccc1F`, the Potency result is “inactive”. In the case of `CCOC(=O)c1cccc(NC(=O)Cn2cnc3nc4c(cc3c2=O)CCCC4)c1`, the Potency entry is “inactive”. Turning to `CCOC(=O)c1sc(NC(=O)CSc2nc(C)cc(C(F)(F)F)n2)c(C#N)c1C`, the Potency was 50.1 µM (active). In the case of `COc1ccccc1-c1ccnc2[nH]n(-c3ccccc3)c(=O)c12` it was “inactive”. Regarding `COc1ccc(NC(=O)CCc2nnc3n(CC(C)C)c(=O)c4ccccc4n23)cc1OC`, the Potency result was “inactive”. For the molecule `O=C(CN1CCSCC1)N/N=C/c1ccc(F)cc1`, the Potency is 3.16 µM (active). On to `C[n+]1ccc(/C=C/c2c[nH]c3ccccc23)cc1`, for which the Potency entry was “inactive”. In the case of `Oc1c(C(c2ccccn2)N2CCOCC2)ccc2cccnc12` (stereo not drawn) it was 17.8 µM (active); in that of `COc1cccc(CN2CCNC(=O)C2CC(=O)N(C)CCc2ccccn2)c1` (stereo not drawn), “inactive”; in that of `COc1ccc(Cl)cc1NC(=O)CN(C)CC(=O)Nc1ccc2c(c1)OCO2`, “inactive”. As for `Cc1ccccc1CSc1nc(-c2ccccc2)nc2c1Cc1c(CO)cnc(C)c1O2`, the entry is “inactive”.

Consider `COc1ccccc1CNc1ccc(-c2nc(-c3ccccc3C)no2)cc1[N+](=O)[O-]`, for which the Potency entry is “inactive”. `CS(=O)(=O)N(CC(=O)NCc1ccco1)c1ccc2c(c1)OCO2`: the Potency entry is “inactive”. For `COc1cc(COCC(O)CN2CCN(Cc3ccc4c(c3)OCO4)CC2)cc(OC)c1OC` (stereo not drawn), the Potency result was “inactive”. As for `CCCOc1ccc(-c2cccc(NS(=O)(=O)c3ccccc3)c2)nn1`, the entry is “inactive”.

Consider `Cc1oc(-c2ccccc2F)nc1CN1CCC(C(=O)NCCc2ccc(Cl)cc2)CC1`, for which the Potency entry was “inactive”. With `CC(C)c1cc(C(=O)O)n[nH]1`, the Potency was 28.2 µM (active). As for `CCOc1cccc(CNC(=O)c2ccc(N3CCCC3)c(NC(=O)Nc3ccccc3CC)c2)c1`, the entry is “inactive”; as for `CC(=O)N=c1ncn(CC(COC(C)=O)OC(C)=O)c2nc[nH]c12` (stereo not drawn), “inactive”; as for `CCOC(=O)c1ccc(NC2=CC(c3ccc(OCC)cc3)N(c3ccc(C(=O)OCC)cc3)C2=O)cc1` (stereo not drawn), “inactive”. Regarding `COC(=O)C(C)C1Sc2ccccc2NC1=O` (stereo not drawn), the Potency result is “inactive”. Turning to `CCOC(=O)c1cnc2c(C)cc(Cl)cc2c1NCCc1ccc(OC)c(OC)c1`, the Potency entry is “inactive”. On to `Cc1ccc(OCCCCN2CCCCC2)c(Br)c1`, for which the Potency was 0.794 µM (active). As for `O=C(CSc1oc(-c2ccco2)nc1S(=O)(=O)c1ccc(Cl)cc1)c1ccccc1`, the entry is “inactive”.

On to `CC1CCN(CCC(=O)Nc2ccccc2)CC1`, for which the Potency entry was “inactive”. In the case of `COc1ccc(OC)c2sc(N3CCN(C(=O)C4COc5ccccc5O4)CC3)nc12` (stereo not drawn) it was “inactive”; in that of `C=CC(=O)Nc1ccc(Nc2ccnc(Nc3ccc(N4CCN(C)CC4)cc3)n2)cc1`, 31.6 µM (active). As for `O=C(Nc1ccc(Oc2ccccc2)cc1)C1CCN(S(=O)(=O)c2ccc(Cl)cc2)CC1`, the entry is “inactive”; as for `O=S(=O)(Nc1cccc2cccnc12)c1cccc2cccnc12`, “inactive”; as for `CCc1ccc(Sc2cc(C(=O)NCCCOC(C)C)c3ccccc3n2)cc1`, “inactive”.

As to `COc1ccc(CCNC(=O)CCCn2c(=O)c3ccccc3n(Cc3ccc(F)cc3Cl)c2=O)cc1OC`, the Potency entry is “inactive”. With `CC1(C)C2CCC1(C)C(OC(=O)c1ccc(O)cc1)C2` (stereo not drawn), the Potency entry is “inactive”. In the case of `S=c1[nH]nc(/C=C/c2ccccc2)o1` it was “inactive”; in that of `O=C(Cc1ccc(Cl)cc1)c1ccccc1`, “inactive”; in that of `Cc1cccc(C2CC(=O)Oc3c2c(=O)n(C)c2ccccc32)c1` (stereo not drawn), “inactive”. In the case of `Cc1cc(=O)n(C)c(=O)n1CCCNc1ccccc1` it was 7.94 µM (active); in that of `Cc1cccc2c1-c1sc(C(=O)Nc3ccc(F)cc3F)cc1CO2`, “inactive”. As for `COc1ccc(-n2nc(C(=O)NCCc3ccc(Cl)cc3)c3c4ccccc4n(C)c3c2=O)cc1Cl`, the entry is “inactive”; as for `O=C(N/N=C/c1cccc(Br)c1)c1ccc(N2CCCC2=O)cc1`, 56.2 µM (active); as for `CC1CCCN(Cc2c(O)ccc3c(=O)c(Oc4ccc(C(C)(C)C)cc4)c(C(F)(F)F)oc23)C1` (stereo not drawn), “inactive”. On to `CC(C)Cc1nc(N2CCOCC2)c(C#N)c2c1CCC2`, for which the Potency entry was “inactive”.

With `Cc1ccccc1CNC(=O)CCc1cn(Cc2ccccc2C)c2ccccc12`, the Potency entry is “inactive”.

As to `COc1ccc(C)cc1Nc1nc(C)nc2c1oc1ccccc12`, the Potency is 17.8 µM (active). `Cc1ccc(OCC(O)CN2CCN(CC(O)COc3ccc(C)cc3Cl)CC2)c(Cl)c1` (stereo not drawn): the Potency result is “inactive”. As for `CC(C)OC(=O)c1ccc(NCc2cc(O)ccc2O)cc1Cl`, the figure is 10 µM (active); as for `COC(=O)c1cccc(NC(=O)c2cccc(N3C(=O)CCC3=O)c2)c1`, “inactive”. As for `COc1ccc(C2C(=O)N(C3CCCCC3)CC(=O)N2Cc2ccccc2Cl)cc1OC` (stereo not drawn), the entry is “inactive”; as for `COc1ccc(N2CCN(C(=O)C3CCN(C(=O)c4ccccc4Cl)CC3)CC2)cc1`, “inactive”. In the case of `Cn1c(=O)c(=O)n(C)c2cc(NC(=O)c3ccccc3Br)ccc21` it was “inactive”; in that of `CCN(CC)CCOCCOc1ccc(Cl)c2ccccc12`, 25.1 µM (active); in that of `Cc1ccc(S(=O)(=O)NCCCn2ccnc2)cc1C(=O)NC(C)C`, “inactive”.

For the molecule `Cc1ccc2nc(-c3ccc(O)cc3)c(Nc3ccc4c(c3)OCO4)n2c1`, the Potency result was “inactive”. On to `Cc1ccc2ncc(C(=O)Nc3ccc(OC(F)(F)F)cc3)c(=O)n2c1`, for which the Potency result is “inactive”.

Regarding `Cc1cccc(OCCSc2nc3ccc(NC(=O)COc4ccccc4C)cc3s2)c1`, the Potency entry is “inactive”. On to `CCOc1ccc(Nc2nc3c(S(=O)(=O)c4cccc(Cl)c4)nnn3c3ccsc23)cc1`, for which the Potency result is “inactive”. As to `COc1cccc(OC)c1C(=O)N1CCN(Cc2cccnc2)CC1`, the Potency was 5.01 µM (active). In the case of `N#Cc1nc(/C=C/c2ccc(F)cc2)oc1NCc1ccc(F)cc1` it was “inactive”. For the molecule `Cc1nc(NC(=O)CN(C)S(=O)(=O)c2ccc(Cl)cc2)sc1C`, the Potency result was “inactive”. As for `CCOc1ccc(-n2c(C)nc3c(cnn3-c3ccc(C)cc3)c2=O)cc1`, the entry is “inactive”; as for `O=C(NCCCn1ccnc1)C(=O)NCC1OCCN1S(=O)(=O)c1cc(F)ccc1F` (stereo not drawn), 39.8 µM (active); as for `O=C(CN1C(=O)COc2ccc(S(=O)(=O)N3CCCCCC3)cc21)N1CCN(c2cccc(C(F)(F)F)c2)CC1`, “inactive”. As for `CCOc1ccc(NC(=O)c2c(NC(=O)Cc3ccccc3)sc3c2CCC(C)C3)cc1` (stereo not drawn), the entry is “inactive”; as for `COc1ccc(CNC(=O)CC2Oc3ccc(C)cc3NC2=O)cc1` (stereo not drawn), “inactive”; as for `COc1ccccc1CNC(=O)c1ccc(CS(=O)c2ccccc2Cl)o1` (stereo not drawn), “inactive”.
